Compound activity: PubChem, several laboratories
MITF TRPM1 HTS – activators of MITF-driven TRPM1 promoter activity in SK-MEL-5 cells | AID 588334 | SK-MEL-5 TRPM1-promoter luciferase, 24 h; % of positive control, neutral wells = 0 | 0.75% of 300,000 active | activation, % at 12.5 µM;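 active = mean activation of at least 80% with every replicate also reaching 80%; inconclusive = mean reaches 80% but some replicate falls short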;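 note: 0% = neutral control wells and 100% = parthenolide positive control wells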
Wnt act – activators of Wnt/beta-catenin signaling. 1.2% of 300,000 active. activation, % at 9.35 µM. Wnt/beta-catenin reporter cell assay, activator, plate reader. AID 743398; in the data active = activation above about 30%, passing the limit was not always enough; inconclusive = no clear call, values can overlap the other calls;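 note: 0% = neutral control wells and 100% = positive control wells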
esBAF inh – inhibitors of esBAF chromatin remodeling in mouse ES cells. Bmi1-luciferase knock-in reporter, 24 h; 100% = twice the neutral-well signal. reporter increase, % at 12.5 µM. 2% of 350,000 active. AID 602393; in the data active = activation above about 40%; inconclusive = no clear call, values can overlap the other calls;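 note: 0% = median of the plate's neutral control wells and 100% = double that signal; a rise in the Bmi1 reporter signal indicates esBAF inhibition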
FXN GAA850 act – activators of GAA850 frataxin (FXN) promoter; HEK293 lucGAA850 FXN promoter luciferase reporter, 24 h; percent of 10 µM SAHA response; activation, % at 6 µM; 0.56% of 360,000 active; AID 540364;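 active = activation above the average of all compounds screened plus 3 SD, cutoff fixed separately per campaign, cut at about 7.5% in these data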;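 note: 0% = DMSO wells and 100% = 10 µM SAHA wells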
Statin myotox sup – protects C2C12 myotubes from simvastatin toxicity; ATP luminescence, 48 h; scaled: DMSO 0, geranylgeraniol control 100; rescue of ATP level, % at 7.49 µM; 0.78% of 330,000 active;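 active = mean ATP rescue above about 67%, or every replicate alone reaching that limit, limit read from the data, passing the limit was not always enough; inconclusive = no clear call, values can overlap the other calls; inactive = mean under the limit and some replicate under it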;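 note: myotubes were challenged with 10 µM simvastatin during compound exposure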
GAA30 FXN cntr – GAA30 FXN promoter activation counter-screen. 66% of 1,900 active. activation, % at 6 µM. HEK293 lucGAA30 FXN promoter luciferase, 24 h; DMSO = 0%, 5 µM ipriflavone = 100%. AID 588350. shares compounds with FXN GAA850 act;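 active = mean activation above the mean of solvent-only control wells plus 3 SD, cut at about 22% in these data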;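 note: counterscreen of GAA850 promoter hits where activity marks nonselective or luminescence artifacts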
GAA850 confirm – GAA850 FXN promoter activation confirmation | shares compounds with FXN GAA850 act | HEK293 lucGAA850 FXN promoter luciferase reporter, 24 h; 100% = activation by SAHA | activation, % at 6 µM | 86% of 1,900 active | AID 588351;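 active = mean activation above a set limit taken from the primary screen, cut at about 8% in these data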;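 note: 0% = DMSO wells and 100% = 10 µM SAHA wells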
* marks the source's active call; other numbers are inactive results; u = inconclusive; x = no result given. The list is not random: actives were taken first. Their share in the collection is about 3.3%.

SMILES	MITF TRPM1 HTS	Wnt act	esBAF inh	FXN GAA850 act	Statin myotox sup	GAA30 FXN cntr	GAA850 confirm
O=C(N/N=C/C=C\c1ccco1)c1ccccn1	32	11	x	7.7*	x	63*	38*
C[C@@H]1CN([C@H](C)CO)C(=O)Cc2cc(NC(=O)CCCCCC(=O)Nc3ccccc3N)ccc2O[C@@H]1CN(C)Cc1ccc(Oc2ccccc2)cc1	x	x	-1	x	27	x	x
CC[C@]1(C(=O)OC)[C@H]2C(=O)N(Cc3ccccc3)C(=O)[C@H]2[C@H]2CN=C(SCC3CC3)N21	-6	-2	-2	17*	-4	30*	18*
Cc1c(C(=O)NCc2ccco2)sc2nc(-c3ccccc3)cn12	x	19	48*	18*	6	56*	29*
CC(=O)Nc1ccc(N/C=C/C(=O)c2ccc(C)o2)cc1	u	12	19	8.9*	-12	95*	30*
COCc1cn(CC[C@H]2CC[C@@H](NC(=O)Cc3cccnc3)[C@H](CO)O2)nn1	x	x	-3	x	-9	x	x
COc1cccc2sc(Nc3nnc(-c4cccs4)o3)nc12	x	59*	-14	7.7*	-3	37*	40*
CC=Cc1ccc2n(c1=O)C[C@H]1[C@H](CO)[C@@H](C(=O)NCc3ccc(F)cc3)N(CC)[C@@H]21 (mixture of isomers)	x	x	1	x	9	x	x
O=C(c1ccc(F)cc1)N1C[C@H]2[C@@H](c3ccccc31)[C@@H](CO)N2Cc1ccc2c(c1)OCO2	x	x	-5	x	27	x	x
O=C(C[C@H]1C[C@@H]2c3cc(NC(=O)NC4CCCCC4)ccc3O[C@@H]2[C@@H](CO)O1)NCCc1ccccc1	x	x	1	x	-8	x	x
C[C@@H]1CN([C@@H](C)CO)C(=O)c2cc(NS(=O)(=O)c3cn(C)cn3)ccc2O[C@@H]1CN(C)S(C)(=O)=O	x	x	3	x	60	x	x
CCCCOC(=O)/C=C/c1ccc(OC(=O)OC)c(OC(=O)OC)c1	29	4	x	10*	x	63*	32*
COc1ccccc1NC(=O)c1ccc(NS(=O)(=O)c2cccc3cccnc23)cc1	-4	-5	x	8.6*	x	16	9.8*
Cc1noc(C)c1NC(=O)Nc1cccc2c1O[C@@H](CN(C)C(=O)NC1CCCCC1)[C@@H](C)CN([C@H](C)CO)C2=O	x	x	-3	x	-3	x	x
CCN(CC)S(=O)(=O)c1ccc(N2CCCC2)c(NC(=O)Cc2cc(OC)c(OC)c(OC)c2)c1	0	0	10	8.4*	-37	32*	8.4*
Fc1ccc(Nc2nc(-c3ccncc3)cs2)cc1	84*	28	x	7.9*	x	89*	33*
O=C(C[C@H]1CC[C@H]2[C@@H](COC[C@@H](O)CN2Cc2nccs2)O1)NCc1ccccc1F	x	x	3	x	-8	x	x
COc1ccc(CCNC(=O)CCSCc2ccccc2F)cc1OC	6	2	2	0	1	x	x
COC(=O)c1ccc(N2C(=O)CC(N3CCN(C(=O)c4ccco4)CC3)C2=O)cc1 (stereo not given)	1	-1	-1	11*	-3	16	8.2*
COc1ccc2c(c1)Cc1sc(NC(C)=O)nc1-2	75	x	41*	8.2*	6	111*	32*
Cc1ccc(-n2c(C)nn(CCOc3ccccc3)c2=O)cc1	65	19	45*	9.3*	2	98*	27*
Cc1ccc(-c2ccc3c(c2)O[C@H](CN(C)Cc2ccccn2)[C@@H](C)CN([C@@H](C)CO)S3(=O)=O)cc1	x	x	-10	x	-62	x	x
Cc1cc(C)nc(SCc2csc(-c3ccccc3)n2)n1	113*	x	x	7.9*	x	115*	40*
COc1ccccc1CNc1nc(C)c(C(=O)N(C)C)s1	-4	0	2	-1	-15	x	x
CCCC#Cc1ccc2c(c1)O[C@@H](CN(C)C(=O)CN(C)C)[C@H](C)CN([C@H](C)CO)S2(=O)=O	x	x	-3	x	0	x	x
SMILES	MITF TRPM1 HTS	Wnt act	esBAF inh	FXN GAA850 act	Statin myotox sup	GAA30 FXN cntr	GAA850 confirm
Cc1cccc(N=Nc2ccc(O)c3ncccc23)c1	-70	x	x	12*	x	-102	-32
CCN(C[C@H]1N[C@@](CC)(C(=O)OC)[C@H]2C(=O)N(Cc3ccccc3)C(=O)[C@@H]12)C(=O)Nc1ccc(OC)cc1	10	4	5	18*	-6	47*	16*
C[C@@H]1CN([C@@H](C)CO)C(=O)Cc2cc(N(C)C)ccc2O[C@H]1CN(C)C(=O)Nc1ccc(C(F)(F)F)cc1	x	x	-12	x	22	x	x
O=C(O)c1ccc(-c2cccc([N+](=O)[O-])c2)o1	10	0	x	2	x	x	x
CCCCn1c(SCc2ccc(Cl)cc2)nc2c1c(=O)[nH]c(=O)n2C	x	-2	-6	8.9*	23	1	10*
CC(=O)Nc1nc(-c2ccc3c(c2)CCO3)cs1	39	-2	x	2	x	x	x
c1ccc(N2CCN(c3cnc4ccccc4n3)CC2)cc1	55	x	-2	3	-8	x	x
Cc1ccc(S(=O)(=O)N[C@@H]2C=C[C@@H](CC(=O)NCCc3ccncc3)O[C@H]2CO)cc1	x	x	-1	x	0	x	x
CCN(C[C@H]1N[C@@](CC)(C(=O)OC)[C@H]2C(=O)N(Cc3ccccc3)C(=O)[C@@H]12)C(=O)Nc1ccc(C(F)(F)F)cc1	5	-1	-2	8.4*	-4	27*	14*
COCCOC(=O)c1c(C)oc2ccc(NS(=O)(=O)c3cccs3)cc12	-4	-2	-11	8.6*	-7	19	6
Cc1ccc(S(=O)(=O)N2CC[C@H]3[C@H](CO)Nc4ccc(C#Cc5ccc(F)cc5)cc4[C@H]32)cc1	x	x	2	x	-23	x	x
Cc1noc(C)c1NC(=O)N(C)C[C@@H]1OCCCC[C@H](C)Oc2ccc(N(C)C)cc2C(=O)N([C@H](C)CO)C[C@H]1C	x	x	-3	x	-21	x	x
NC(=S)Nc1nccc(-c2cccs2)n1	30	22	7	8.3*	6	94*	37*
C/C=C/c1ccc2c(c1)O[C@@H](CN(C)C(=O)Cc1ccccc1)[C@@H](C)CN([C@@H](C)CO)S2(=O)=O	x	x	-6	x	18	x	x
CC(=O)N(C)C[C@H]1Oc2cc(C#Cc3ccncc3)ccc2S(=O)(=O)N([C@H](C)CO)C[C@H]1C	x	x	-3	x	-1	x	x
O=C(CN1C(=O)NC2(CCCCCC2)C1=O)c1ccc(F)cc1	21	4	6	-1	-5	x	x
CCCC(=O)Nc1ccc2c(c1)C(=O)N(C)C[C@@H](OC)[C@@H](C)CN(CC1CCCC1)[C@H](C)CO2	x	x	-5	x	17	x	x
CC(C)CC#Cc1ccc2c(c1)O[C@@H](CN(C)C(=O)Nc1ccccc1)[C@@H](C)CN([C@@H](C)CO)S2(=O)=O	x	x	0	x	31	x	x
CCCNC(=O)C[C@@H]1CC[C@@H]2[C@@H](COc3ccc(NC(=O)c4ccc(C(F)(F)F)cc4)cc3C(=O)N2C)O1	x	x	-4	x	10	x	x
CCN(CC)S(=O)(=O)c1ccc(C(=O)OCCN2C(=O)c3cccc4c(N5CCOCC5)ccc(c34)C2=O)cc1	3	1	x	8.5*	x	21	6
CCC(=O)Nc1cc2c(cc1Cl)-c1ccccc1C2	16	17	39	8.4*	6	85*	31*
COCCCN(C(=S)NC(=O)C12CC3CC(CC(C3)C1)C2)c1c(N)n(Cc2ccccc2)c(=O)[nH]c1=O	3	0	x	8.4*	x	13	8.2*
